We go through 40 compounds from ChEMBL document CHEMBL4513146, “CO-ADD screening of Karazin Kharkiv National University (Ukraine) compounds”.

Entries with a potency or affinity are not part of this list.

In the first test the test system is Klebsiella pneumoniae. To be noted: Concentration 32 ug.mL-1;; ASSAY_TEST Inhibition of Bacterial Growth; detection method Absorption (OD600); MEDIA CAMHB; plate type 384well; NBS; CORNING #3640; time 18 hr.
For `Cc1ccc(C)c(NC(=O)Cn2nc3cc(C)nc(Nc4ccc(F)cc4)n3c2=O)c1`, the Inhibition (as a rule, the change of the read-out against control, counted positive when it falls) is 5.73%.
The same measure, in the same setting: the same measure for `COc1cc(OC)c(NC(=O)Cn2nc3c(Oc4cccc(C)c4C)nccn3c2=O)cc1Cl`: 8.97%; for `CCOC(=O)N1CCN(C(=O)CCc2nnc3c4cc(-c5ccccc5)nn4ccn23)CC1`: 14.35%.
With `COc1ccccc1-n1ccn2c(SCc3cc(C)ccc3C)nnc2c1=O`, the Inhibition stood at 16.48%.
Same read-out and setting: in the case of `Cc1ccc(Sc2nccn3c(=O)n(CC(=O)N4CCN(c5ccc(F)cc5)CC4)nc23)c(C)c1` it was -6.63%.
Same read-out and setting: in the case of `COc1cccc(NC(=O)Cn2nc3c(N4CCCC4)nccn3c2=O)c1` it was 8.57%.
On the same count and under the same terms, in the case of `CCc1ccccc1Sc1nccn2c(=O)n(CC(=O)NCc3ccc(OC)cc3)nc12` it was 1.83%; in that of `O=S(=O)(c1ccc2nncn2c1)N(Cc1ccccc1F)c1ccc(F)c(F)c1`, -0.52%.
Take `COc1cccc(Sc2nc3ccccc3n3c(=O)n(CC(=O)Nc4cccc(F)c4)nc23)c1`: the Inhibition is 12.26%.
Same read-out and setting: the same measure for `O=C(Cn1nc2c3cc(-c4ccccc4)nn3ccn2c1=O)N1CCN(c2ccccc2F)CC1`: 9.85%; for `CCOC(=O)c1ccc(NC(=O)Cn2nc3c(SC4CCCCC4)nccn3c2=O)cc1`: 11.88%; for `Cc1ccc(NC(=O)CSc2nnc3ccc(C(=O)Nc4cccc(F)c4)cn23)c(C)c1`: 2.38%.
Same read-out and setting: in the case of `O=c1c2sccc2n2c(=O)n(Cc3cccc(Cl)c3)nc2n1CCc1ccccc1` it was 11.95%.
Same read-out and setting: in the case of `CCCCOc1ccc(-c2cc3c4nnc(SCC(=O)Nc5cccc(C#N)c5)n4ccn3n2)cc1` it was -0.44%; in that of `COc1ccc(NC(=O)Cn2nc3c4c5c(sc4ncn3c2=O)CCCC5)cc1`, 6.74%.
`COc1ccccc1-n1ccn2c(SCc3ccc(Cl)cc3)nnc2c1=O`: the Inhibition is 8.98%.
The same measure, in the same setting: in the case of `O=C(CSc1nnc2c(=O)n(-c3cccc(F)c3)ccn12)c1ccc(F)cc1` it was 9.88%; in that of `Cc1ccc(NC(=O)Cn2nc3ccc(SCc4ccc(Cl)cc4)nn3c2=O)cc1`, -9.13%.
Still for that read-out and setting: in the case of `O=c1n(Cc2ccc3c(c2)OCO3)nc2c(S(=O)(=O)N3CCCCC3)cccn12` it was 10.73%.
On the same count and under the same terms, in the case of `O=C(CSc1nnc2c(=O)n(-c3ccc(F)cc3)ccn12)N1CCN(c2ccc(F)cc2)CC1` it was -5.39%.
Consider `COc1ccc(-c2cc3c4nnc(CCC(=O)NCCc5ccccc5)n4ccn3n2)cc1`, for which the Inhibition came out at 3.81%.
Still for that read-out and setting: in the case of `CCCNC(=O)Cn1nc2nc(Nc3ccc(F)cc3)ccn2c1=O` it was -2.03%; in that of `COC(=O)c1ccccc1NC(=O)Cn1nc2c(Oc3cccc(OC)c3)nccn2c1=O`, -16.2%; in that of `Cc1cc(C)cc(Nc2nc(C)cc3nn(CC(=O)Nc4cc(F)cc(F)c4)c(=O)n23)c1`, 13.54%.
For the compound `COc1cccc(Sc2nc3ccccc3n3c(=O)n(CC(=O)Nc4cc(C)cc(C)c4)nc23)c1`, the Inhibition stood at 4.15%.
On to `Cc1ccc(Sc2nccn3c(=O)n(CC(=O)Nc4cc(Cl)ccc4C)nc23)c(C)c1`, for which the Inhibition was -1.75%.
Same read-out and setting: in the case of `COc1cccc(-n2ccn3c(SCC(=O)NCc4ccc(C)cc4)nnc3c2=O)c1` it was 8.21%.
On the same count and under the same terms, the same measure for `CCOc1ccc(C(=O)Cn2nc3n(CCC(C)C)c(=O)c4sccc4n3c2=O)cc1`: 4.69%; for `O=c1c2sccc2n2c(=S)[nH]nc2n1CC1CCCO1` (stereo not given): 6.97%.
Still for that read-out and setting: the same measure for `Cc1ccc(-c2ccc3nn(Cc4cccc(Cl)c4)c(=O)n3n2)cc1C`: 12.21%; for `Cc1cc(C)cc(NC(=O)Cn2nc3n(C)c(=O)c4c(c(-c5ccccc5)cn4C)n3c2=O)c1`: 6.43%.
Turning to `CC1CCCN(c2nccn3c(=O)n(CC(=O)Nc4ccc(Br)cc4F)nc23)C1` (stereo not given), the Inhibition worked out at 5.81%.
As for `Cc1ccccc1Nc1cc(C)n2c(=O)n(CCOc3ccc(F)cc3)nc2n1`, the Inhibition is 9.7%.
On the same count and under the same terms, in the case of `CCOC(=O)c1ccc(NC(=O)Cn2nc3c4cc(-c5ccc(C)cc5)nn4ccn3c2=O)cc1` it was -1.86%; in that of `N#Cc1cccc(NC(=O)Cn2nc3c(Oc4ccccc4)nccn3c2=O)c1`, 7.41%; in that of `CCCn1c(=O)c2ccc(C(=O)NC3CCCCC3)cc2n2c(=O)n(CC#N)nc12`, 5.71%.
Same read-out and setting: the same measure for `CCCCn1c(=O)c2sccc2n2c(=O)n(CC(=O)N3CCCC(C(=O)OCC)C3)nc12` (stereo not given): -2.03%; for `O=C(NCc1ccccc1)c1ccc2nn(CC(=O)N3CCN(c4ccccc4F)CC3)c(=O)n2c1`: 7.35%; for `COC(=O)c1ccccc1NC(=O)CSc1nc2ccccc2n2c(C(C)C)nnc12`: 12.98%.
For the compound `COc1ccccc1-n1ccn2c(SCC(=O)Nc3ccc4c(c3)OCO4)nnc2c1=O`, the Inhibition is given as 8.58%.

In another test the test system is Candida albicans. As to conditions: Concentration 32 ug.mL-1; ASSAY_TEST Inhibition of Fungal Growth; detection method Absorption (OD530).
Turning to `Cc1ccc(C)c(NC(=O)Cn2nc3cc(C)nc(Nc4ccc(F)cc4)n3c2=O)c1`, the Inhibition is 2.17%.
The same measure, in the same setting: in the case of `COc1cc(OC)c(NC(=O)Cn2nc3c(Oc4cccc(C)c4C)nccn3c2=O)cc1Cl` it was 0.16%; in that of `CCOC(=O)N1CCN(C(=O)CCc2nnc3c4cc(-c5ccccc5)nn4ccn23)CC1`, 1.03%; in that of `COc1ccccc1-n1ccn2c(SCc3cc(C)ccc3C)nnc2c1=O`, 0.1%.
Still for that read-out and setting: the same measure for `Cc1ccc(Sc2nccn3c(=O)n(CC(=O)N4CCN(c5ccc(F)cc5)CC4)nc23)c(C)c1`: 1.39%.
`COc1cccc(NC(=O)Cn2nc3c(N4CCCC4)nccn3c2=O)c1`: the Inhibition came to 2.47%.
Regarding `CCc1ccccc1Sc1nccn2c(=O)n(CC(=O)NCc3ccc(OC)cc3)nc12`, the Inhibition came to 2.04%.
As for `O=S(=O)(c1ccc2nncn2c1)N(Cc1ccccc1F)c1ccc(F)c(F)c1`, the Inhibition was found to be 1.44%.
Same read-out and setting: the same measure for `COc1cccc(Sc2nc3ccccc3n3c(=O)n(CC(=O)Nc4cccc(F)c4)nc23)c1`: -1.78%; for `O=C(Cn1nc2c3cc(-c4ccccc4)nn3ccn2c1=O)N1CCN(c2ccccc2F)CC1`: 1.75%; for `CCOC(=O)c1ccc(NC(=O)Cn2nc3c(SC4CCCCC4)nccn3c2=O)cc1`: -1.98%.
Still for that read-out and setting: in the case of `Cc1ccc(NC(=O)CSc2nnc3ccc(C(=O)Nc4cccc(F)c4)cn23)c(C)c1` it was 9.81%; in that of `O=c1c2sccc2n2c(=O)n(Cc3cccc(Cl)c3)nc2n1CCc1ccccc1`, 1.58%.
Still for that read-out and setting: the same measure for `CCCCOc1ccc(-c2cc3c4nnc(SCC(=O)Nc5cccc(C#N)c5)n4ccn3n2)cc1`: 7.68%; for `COc1ccc(NC(=O)Cn2nc3c4c5c(sc4ncn3c2=O)CCCC5)cc1`: 5.37%; for `COc1ccccc1-n1ccn2c(SCc3ccc(Cl)cc3)nnc2c1=O`: 1.6%.
For the compound `O=C(CSc1nnc2c(=O)n(-c3cccc(F)c3)ccn12)c1ccc(F)cc1`, the Inhibition is 4%.
On the same count and under the same terms, the same measure for `Cc1ccc(NC(=O)Cn2nc3ccc(SCc4ccc(Cl)cc4)nn3c2=O)cc1`: 7.44%.
On the same count and under the same terms, the same measure for `O=c1n(Cc2ccc3c(c2)OCO3)nc2c(S(=O)(=O)N3CCCCC3)cccn12`: 3.52%; for `O=C(CSc1nnc2c(=O)n(-c3ccc(F)cc3)ccn12)N1CCN(c2ccc(F)cc2)CC1`: -0.55%; for `COc1ccc(-c2cc3c4nnc(CCC(=O)NCCc5ccccc5)n4ccn3n2)cc1`: 3.45%.
The same measure, in the same setting: the same measure for `CCCNC(=O)Cn1nc2nc(Nc3ccc(F)cc3)ccn2c1=O`: -0.03%; for `COC(=O)c1ccccc1NC(=O)Cn1nc2c(Oc3cccc(OC)c3)nccn2c1=O`: 1.71%; for `Cc1cc(C)cc(Nc2nc(C)cc3nn(CC(=O)Nc4cc(F)cc(F)c4)c(=O)n23)c1`: 4.35%.
Regarding `COc1cccc(Sc2nc3ccccc3n3c(=O)n(CC(=O)Nc4cc(C)cc(C)c4)nc23)c1`, the Inhibition was 5.74%.
Still for that read-out and setting: the same measure for `Cc1ccc(Sc2nccn3c(=O)n(CC(=O)Nc4cc(Cl)ccc4C)nc23)c(C)c1`: 4.75%.
Regarding `COc1cccc(-n2ccn3c(SCC(=O)NCc4ccc(C)cc4)nnc3c2=O)c1`, the Inhibition stood at 2%.
As to `CCOc1ccc(C(=O)Cn2nc3n(CCC(C)C)c(=O)c4sccc4n3c2=O)cc1`, the Inhibition was found to be 2.69%.
Still for that read-out and setting: the same measure for `O=c1c2sccc2n2c(=S)[nH]nc2n1CC1CCCO1` (stereo not given): -1.18%.
Still for that read-out and setting: in the case of `Cc1ccc(-c2ccc3nn(Cc4cccc(Cl)c4)c(=O)n3n2)cc1C` it was 1.14%; in that of `Cc1cc(C)cc(NC(=O)Cn2nc3n(C)c(=O)c4c(c(-c5ccccc5)cn4C)n3c2=O)c1`, 0.06%.
On the same count and under the same terms, in the case of `CC1CCCN(c2nccn3c(=O)n(CC(=O)Nc4ccc(Br)cc4F)nc23)C1` (stereo not given) it was 5.05%.
On to `Cc1ccccc1Nc1cc(C)n2c(=O)n(CCOc3ccc(F)cc3)nc2n1`, for which the Inhibition is reported as -1.22%.
Same read-out and setting: the same measure for `CCOC(=O)c1ccc(NC(=O)Cn2nc3c4cc(-c5ccc(C)cc5)nn4ccn3c2=O)cc1`: 7.19%; for `N#Cc1cccc(NC(=O)Cn2nc3c(Oc4ccccc4)nccn3c2=O)c1`: 1.17%.
The same measure, in the same setting: the same measure for `CCCn1c(=O)c2ccc(C(=O)NC3CCCCC3)cc2n2c(=O)n(CC#N)nc12`: 1.88%.
Take `CCCCn1c(=O)c2sccc2n2c(=O)n(CC(=O)N3CCCC(C(=O)OCC)C3)nc12` (stereo not given): the Inhibition was -3.31%.
Still for that read-out and setting: in the case of `O=C(NCc1ccccc1)c1ccc2nn(CC(=O)N3CCN(c4ccccc4F)CC3)c(=O)n2c1` it was 4.65%; in that of `COC(=O)c1ccccc1NC(=O)CSc1nc2ccccc2n2c(C(C)C)nnc12`, -0.8%; in that of `COc1ccccc1-n1ccn2c(SCC(=O)Nc3ccc4c(c3)OCO4)nnc2c1=O`, 4.47%.
